The campaign covered roughly 5,500 compounds. About 2,000 (36%) were called active. Inconclusive results (about 18%) are left out. Rule as the data show it: active = normalized growth mostly below about 0.91 (no sharp cut-off); inconclusive = no clear call, values can overlap the other calls; inactive = mostly above about 0.92. The list shows a part of the results.
Assay: chemical genetic growth profiling, strain panel (AID 1159580);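 also: tested at 20 µM; growth read once vehicle control cultures reached saturation at 30 °C; 1 = growth at the plate median or of vehicle wells; lower values mean less growth of the strain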
Conditions: growth OD

Measured: normalized growth

CC1(C)C(=O)[C@@H]2O[C@@H]2[C@@]2(C)C1C[C@@H](O)[C@]1(C)C2CC[C@@]2(C)[C@H](c3ccoc3)OC(=O)C3OC321 (some centres not stated)
inactive: S. cerevisiae deletion strains, locus YJL187C, strain SWE1, stronger effect = lower value 0.994 | S. cerevisiae deletion strains, locus YJR043C, strain POL32, stronger effect = lower value 0.998 | S. cerevisiae deletion strains, locus YJR066W, strain TOR1, stronger effect = lower value 0.926 | S. cerevisiae deletion strains, locus YKL009W, strain mrt4, stronger effect = lower value 1.02 | S. cerevisiae deletion strains, locus YKL068W, stronger effect = lower value 0.993 | S. cerevisiae deletion strains, locus YKL085W, strain MDH1 (second series), stronger effect = lower value 0.997 | S. cerevisiae deletion strains, locus YKL085W, strain MDH1, stronger effect = lower value 0.997 | S. cerevisiae deletion strains, locus YKL160W, strain elf1, stronger effect = lower value 0.998 | S. cerevisiae deletion strains, locus YKR001C, strain vps1, stronger effect = lower value 0.979 | S. cerevisiae deletion strains, locus YKR026C, strain gcn3, stronger effect = lower value 0.995 | S. cerevisiae deletion strains, locus YKR091W, strain srl3, stronger effect = lower value 0.992 | S. cerevisiae deletion strains, locus YLL001W, strain dnm1, stronger effect = lower value 0.99 | S. cerevisiae deletion strains, locus YLL026W, stronger effect = lower value 0.99 | S. cerevisiae deletion strains, locus YLL041C, strain sdh2, stronger effect = lower value 0.999 | S. cerevisiae deletion strains, locus YLR027C, strain aat2, stronger effect = lower value 0.984 | S. cerevisiae deletion strains, locus YLR039C, strain RIC1, stronger effect = lower value 1.11 | S. cerevisiae deletion strains, locus YLR058C, strain SHM2, stronger effect = lower value 0.997 | S. cerevisiae deletion strains, locus YLR102C, strain apc9, stronger effect = lower value 0.987 | S. cerevisiae deletion strains, locus YLR113W, strain HOG1, stronger effect = lower value 1.01 | S. cerevisiae deletion strains, locus YLR221C, strain rsa3, stronger effect = lower value 0.999 | S. cerevisiae deletion strains, locus YLR258W, strain gsy2, stronger effect = lower value 1.02 | S. cerevisiae deletion strains, locus YLR262C, strain YPT6 (second series), stronger effect = lower value 0.973 | S. cerevisiae deletion strains, locus YLR268W, strain sec22, stronger effect = lower value 0.987 | S. cerevisiae deletion strains, locus YLR320W, strain mms22, stronger effect = lower value 0.998 | S. cerevisiae deletion strains, locus YLR330W, strain CHS5, stronger effect = lower value 1 | S. cerevisiae deletion strains, locus YLR342W, strain FKS1 (second series), stronger effect = lower value 0.992 | S. cerevisiae deletion strains, locus YLR342W, strain FKS1, stronger effect = lower value 0.999 | S. cerevisiae deletion strains, locus YLR357W, strain rsc2, stronger effect = lower value 0.968 | S. cerevisiae deletion strains, locus YLR370C, strain arc18, stronger effect = lower value 0.995 | S. cerevisiae deletion strains, locus YLR371W, strain rom2, stronger effect = lower value 0.982 | S. cerevisiae deletion strains, locus YLR384C, strain iki3, stronger effect = lower value 1.02 | S. cerevisiae deletion strains, locus YLR418C, strain cdc73, stronger effect = lower value 0.919 | S. cerevisiae deletion strains, locus YML016C, strain PPZ1, stronger effect = lower value 1.01 | S. cerevisiae deletion strains, locus YML032C, strain rad52, stronger effect = lower value 0.994 | S. cerevisiae deletion strains, locus YML120C, strain ndi1, stronger effect = lower value 1 | S. cerevisiae deletion strains, locus YML124C, strain tub3, stronger effect = lower value 0.996 | S. cerevisiae deletion strains, locus YMR058W, strain fet3, stronger effect = lower value 1 | S. cerevisiae deletion strains, locus YMR078C, strain ctf18, stronger effect = lower value 0.994 | S. cerevisiae deletion strains, locus YMR125W, strain sto1, stronger effect = lower value 1 | S. cerevisiae deletion strains, locus YMR129W, stronger effect = lower value 1 | S. cerevisiae deletion strains, locus YMR205C, strain PFK2, stronger effect = lower value 0.999 | S. cerevisiae deletion strains, locus YMR223W, strain ubp8, stronger effect = lower value 0.979 | S. cerevisiae deletion strains, locus YMR231W, strain pep5, stronger effect = lower value 0.98 | S. cerevisiae deletion strains, locus YMR263W, strain SAP30, stronger effect = lower value 0.974 | S. cerevisiae deletion strains, locus YMR307W, strain GAS1, stronger effect = lower value 0.938 | S. cerevisiae deletion strains, locus YNL067W, strain RPL9B, stronger effect = lower value 0.982 | S. cerevisiae deletion strains, locus YNL071W, strain lat1, stronger effect = lower value 0.998 | S. cerevisiae deletion strains, locus YNL183C, strain NPR1, stronger effect = lower value 0.951 | S. cerevisiae deletion strains, locus YNL209W, strain ssb2, stronger effect = lower value 1.01 | S. cerevisiae deletion strains, locus YNL233W, strain BNI4, stronger effect = lower value 0.99 | S. cerevisiae deletion strains, locus YNL248C, strain rpa49, stronger effect = lower value 0.991 | S. cerevisiae deletion strains, locus YNL250W, strain rad50, stronger effect = lower value 0.982 | S. cerevisiae deletion strains, locus YNL271C, strain bni1, stronger effect = lower value 0.989 | S. cerevisiae deletion strains, locus YNL298W, strain CLA4, stronger effect = lower value 0.971 | S. cerevisiae deletion strains, locus YNL307C, strain MCK1, stronger effect = lower value 0.967 | S. cerevisiae deletion strains, locus YNL322C, strain KRE1 (second series), stronger effect = lower value 1 | S. cerevisiae deletion strains, locus YNR049C, strain mso1, stronger effect = lower value 1.01 | S. cerevisiae deletion strains, locus YNR052C, strain pop2, stronger effect = lower value 0.964 | S. cerevisiae deletion strains, locus YOL006C, strain TOP1, stronger effect = lower value 0.992 | S. cerevisiae deletion strains, locus YOL012C, strain htz1 0.956 | S. cerevisiae deletion strains, locus YOL147C, strain pex11, stronger effect = lower value 0.988 | S. cerevisiae deletion strains, locus YOR001W, strain rrp6, stronger effect = lower value 1.02 | S. cerevisiae deletion strains, locus YOR061W, strain CKA2, stronger effect = lower value 1.01 | S. cerevisiae deletion strains, locus YOR069W, strain VPS5, stronger effect = lower value 1 | S. cerevisiae deletion strains, locus YOR070C, strain gyp1, stronger effect = lower value 0.992 | S. cerevisiae deletion strains, locus YOR080W, strain dia2, stronger effect = lower value 0.988 | S. cerevisiae deletion strains, locus YOR083W, strain WHI5, stronger effect = lower value 0.992 | S. cerevisiae deletion strains, locus YOR106W, strain vam3, stronger effect = lower value 0.995 | S. cerevisiae deletion strains, locus YOR136W, strain idh2, stronger effect = lower value 0.975 | S. cerevisiae deletion strains, locus YOR144C, strain elg1, stronger effect = lower value 0.985 | S. cerevisiae deletion strains, locus YOR184W, strain ser1, stronger effect = lower value 0.978 | S. cerevisiae deletion strains, locus YOR231W, strain MKK1, stronger effect = lower value 0.983 | S. cerevisiae deletion strains, locus YOR265W, strain rbl2, stronger effect = lower value 0.983 | S. cerevisiae deletion strains, locus YOR270C, strain vph1, stronger effect = lower value 0.946 | S. cerevisiae deletion strains, locus YOR290C, strain snf2, stronger effect = lower value 0.968 | S. cerevisiae deletion strains, locus YOR316C, strain cot1, stronger effect = lower value 0.992 | S. cerevisiae deletion strains, locus YPL051W, strain arl3, stronger effect = lower value 0.986 | S. cerevisiae deletion strains, locus YPL078C, strain atp4, stronger effect = lower value 1.01 | S. cerevisiae deletion strains, locus YPL106C, strain sse1, stronger effect = lower value 1 | S. cerevisiae deletion strains, locus YPL240C, strain hsp82, stronger effect = lower value 1.01 | S. cerevisiae deletion strains, locus YPL256C, strain CLN2, stronger effect = lower value 0.952 | S. cerevisiae deletion strains, locus YPR119W, strain clb2, stronger effect = lower value 0.982 | S. cerevisiae deletion strains, locus YPR141C, strain kar3, stronger effect = lower value 0.992 | S. cerevisiae deletion strains, locus YPR163C, strain tif3, stronger effect = lower value 0.979 | S. cerevisiae deletion strains, locus YPR167C, strain met16, stronger effect = lower value 0.982 | S. cerevisiae deletion strains, strain wtn01, stronger effect = lower value 0.999 | S. cerevisiae strains, strain wild type, stronger effect = lower value 0.994
